Screening results as filed in PubChem BioAssay.
Peg3 promoter: reduces Peg3 promoter-driven luciferase expression in HeLa; HeLa PEG-Prom luciferase reporter, luminescence, overnight; inhibition, % at 20 µM; actives 1.7% (n = 360,000); AID 588405;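 active = inhibition of at least 50% at 20 µM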
TWEAK-Fn14 inh: inhibitors of TWEAK-Fn14 interaction signaling. actives 2% (n = 360,000). AID 1159606. TWEAK-stimulated Fn14 reporter cells, luciferase luminescence, 8 h. inhibition, % at 10 µM; in the data active = inhibition above about 50%
HIF-2a inh: inhibitors of HIF-2a. 786-0 RCC cells HIF-2a reporter, luciferase luminescence, overnight. inhibition, % at 18.8 µM. actives 0.72% (n = 360,000). AID 624352;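 active = inhibition of the luminescence signal of 40% or more relative to plate controls, in a single-dose primary screen at 18.75 µM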
TROY NFkB inh: blocks TROY-dependent signaling in reporter cells. Q293 LMP1-TROYcd NF-kB luciferase reporter, 4 h. inhibition, % at 10 µM. actives 0.98% (n = 360,000);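 active = compounds whose plate-normalised and pattern-corrected inhibition of the luciferase reporter signal at the single screening dose is 50% or more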
CF NFkB inh: blocks PAF-induced NF-kB reporter in cystic fibrosis cells; KKLEB NF-kB-GFP reporter, GFP fluorescence overnight; inhibition, % at 5 µM; actives 0.86% (n = 360,000); AID 588850;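 active = at least 50% inhibition at 5 µM, scaled per plate between neutral and stimulator controls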;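 also: PAF is a Pseudomonas aeruginosa culture filtrate used as stimulus; plate controls were PAF-stimulated DMSO wells for no effect and unstimulated DMSO wells for full effect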
KKLEB tox: CF airway cell cytotoxicity counter-screen; KKLEB CF airway cells viability, ATPlite luminescence, overnight; hits give low values; cells stimulated with P. aeruginosa culture filtrate; activity change (cytotoxicity), % at 5 µM; actives 0.36% (n = 360,000); AID 602141;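 active = corrected activity change at or below -50% at 5 µM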
The depositor's hits bear a star; nt = not tested or not shown. Compounds with a hit are over-represented: about 3.9% of the library has one in this group of screens.

SMILES	Peg3 promoter	TWEAK-Fn14 inh	HIF-2a inh	TROY NFkB inh	CF NFkB inh	KKLEB tox
CN1C2=CC=CC=CC2=[N+](C)C12C([N+](=O)[O-])=CC(=[N+]([O-])[O-])C=C2[N+](=O)[O-] (configuration not stated)	30	61*	0	-20	17	-16
Cc1ccc(C)c(S(=O)(=O)N2CCN(C(=O)c3cc(-c4cccs4)nn3-c3ccccc3)CC2)c1	43	64*	22	33	31	-10
COC(=O)[C@@]12C[C@@H](CC(=O)NCCCCc3ccccc3)C(=O)N(Cc3ccco3)C1=CCC(C)(C)C2	nt	nt	4	nt	nt	nt
Oc1cccc2ccc(/C=C/c3ccccc3Br)nc12	-161	56*	-276	55*	-6	-14
C/C(=N\Nc1ncc(Cl)cc1Cl)c1ccc(N2CCOCC2)cc1	-39	62*	-56	55*	4	11
CCOC(=O)c1sc(NC(=O)CSc2nnc(C(C)C)n2CC)nc1C	52*	13	5	3	-4	-9
CCN1CCN(CCCNC(=O)c2ccc(/C=C3/Oc4ccccc4N(Cc4cccc(C)c4)C3=O)cc2)CC1	75*	-124	4	9	20	-40
CCNc1ccc(C(=O)N/N=C/c2c(C)nn(-c3ccccc3)c2N2CCCC2)cc1[N+](=O)[O-]	41	31	20	8	17	-10
c1ccc(C[n+]2ccc3ccccc3c2)cc1	10	14	9	-9	12	5
CC(=O)N1c2ccccc2Sc2ccc3ccccc3c21	17	12	21	-8	-20	13
CC1(C)Cc2c(c(N3CCOCC3)nc3sc(C(N)=O)c(N)c23)CO1	9	-15	30	11	19	0
COC(=O)c1sccc1NC(=O)c1cc(-c2ccc(C)cc2)nc2ccccc12	-14	98*	-3	-13	30	-28
COCCNC(=O)C1(C)CCCN(Cc2ccc(C)c3ccccc23)C1 (configuration not stated)	8	-9	13	-13	12	2
Cc1oc2c(Cl)c(Cl)c(O)c(CN(C)C)c2c1C(=O)c1ccc(Cl)cc1	-7	75*	21	48	51*	13
O=[N+]([O-])c1cccnc1Oc1ccc(F)cc1	7	-6	11	10	-5	-2
COc1ccccc1N1CCN(C(=O)C2CCN(C(=O)c3ccccc3Cl)CC2)CC1	13	-5	13	8	-7	0
COc1cccc2c1C(=O)c1c(O)c3c(c(O)c1C2=O)C[C@](O)(C(C)=O)C[C@H]3O[C@@H]1C[C@@H](N)[C@@H](O)[C@@H](C)O1	105*	97*	9	77*	65*	16
CN1/C(=C\C(=O)COc2ccc3c(c2)OCO3)C(C)(C)c2ccccc21	-1	64*	8	69*	-1	1
CN1CCN(CCCNC(=O)c2ccc(/C=C3/Sc4ccccc4N(Cc4cccc(Cl)c4)C3=O)cc2)CC1	84*	-31	14	52*	14	-20
CCOC(=O)C1=C(C)NC(C)=C(C(=O)OCC)C1c1ccc(Br)o1	17	-15	20	-37	-18	7
NC(=O)c1ccsc1NC(=O)c1ccc2c(c1)CCCC2	-125	48	-158	20	-17	-58*
CC(C)(C)OC(=O)N/N=C\c1ccc[nH]1	-81	-14	-30	8	0	2
COCCn1c(SCC(=O)Nc2ccc(C(C)=O)cc2)nnc1-c1ccco1	0	14	-10	-1	-8	3
O=C(CSc1nccn1-c1ccc(F)cc1)NCc1ccc(F)cc1	4	1	6	1	17	6
O=C(NCc1cccs1)C1CCCCC1	-5	5	-15	-12	-12	-3
SMILES	Peg3 promoter	TWEAK-Fn14 inh	HIF-2a inh	TROY NFkB inh	CF NFkB inh	KKLEB tox
CCn1c(/C=C/c2c(C)n(CC)c3ccccc23)nc2ccccc2c1=O	-5	-8	-2	-30	31	-25
CC(C)=CCC/C(C)=C/CNC(=O)C[C@H]1C[C@H](C(=O)N(C(C)C)C(C)C)[C@@]2(C)c3[nH]c4ccc(Cl)cc4c3CCN2C1=O	14	56*	-7	7	19	-4
Cn1c(SCC(=O)NCC2CCCO2)nnc1-c1c[nH]c2ccccc12 (configuration not stated)	2	12	15	13	-19	17
COc1cccc(NC(=O)Nc2nccc(C)n2)c1	-26	62*	-25	26	-13	-3
O=C(N/N=C/c1cccs1)c1n[nH]c2c1CCC2	-19	57*	-10	19	15	-2
Clc1ccc(-c2nnc(NC3=NCCCCC3)o2)cc1	8	93*	24	66*	-2	-12
CN1/C(=C/C=N/NC(=O)c2ccc([N+](=O)[O-])cc2)C(C)(C)c2ccccc21	12	-2	18	2	9	-5
Cc1cccc(Oc2cc(NC(=O)c3ccccc3)cc([N+](=O)[O-])c2)c1	39	59*	-5	57*	14	-4
CCOC(=O)C1=C(CSc2nc3ccccc3s2)NC(=O)NC1c1ccc(OC)cc1 (configuration not stated)	64*	17	-16	16	18	-33
Cc1nc(C(=O)N2CCOCC2)sc1C1(C)CC(c2ccccc2)=NO1 (configuration not stated)	-10	-2	1	-4	6	2
CSc1cccc(CN2CCC(CO)(Cc3cccc(C(F)(F)F)c3)CC2)c1	52*	-16	17	-1	30	-16
CCOC(=O)c1c(C)nc(SCC(N)=O)c(C#N)c1-c1ccccc1	19	-29	7	-11	-12	7
CC1CC2C3CCC4=CC(=O)CCC4(C)C3CCC2(C)C1(O)C(=O)CO (configuration not stated)	-20	1	5	0	53*	3
O=C(O)CSc1cc(NS(=O)(=O)c2ccc(Br)cc2)c2ccccc2c1O	45	98*	5	-15	91*	-31
CCN1/C(=C/c2ccc3cc(C)ccc3[n+]2CC)Sc2cc(C)c(C)cc21	52*	45	11	29	-11	-14
Cc1cccc(NC(=S)Nc2cccc3ccccc23)c1	-22	23	-133	39	2	10
CCN1CCN(CCNC(=O)c2ccc3c(c2)N(Cc2ccc(F)cc2)C(=O)/C(=C/c2ccccc2)S3)CC1	103*	-52	29	1	37	-26
Cc1ccc(OCC(=O)NCCNC(=O)c2ccco2)cc1C	-2	52*	0	-4	5	11
O=C(CSc1nnc(-c2ccncc2)n1Cc1ccco1)Nc1ccccc1Cl	13	12	10	3	16	-17
O=C(CN1C(=O)C2CCCN2c2ncc(Cl)cc21)NCc1ccc2c(c1)OCO2 (configuration not stated)	18	5	11	-14	-15	-8
O=C(c1cnc2ccc3ccccc3c2c1)c1cc(F)ccc1O	-20	64*	-45	42	-16	-20
